Assay outcomes deposited in PubChem BioAssay by National Center for Advancing Translational Sciences (NCATS).
An excerpt weighted towards active compounds, which were near 4.7% of everything screened.
TRHR PAM – allosteric enhancers of human TRH receptor. P34981. TRHR cells, fluo-8 calcium fluorescence, EC20 TRH enhancement. enhancement, % at 2 µM. hit rate 0.66% among 360,000. AID 493056; in the data active = enhancement above about 30%
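TRHR-expressing cells loaded with fluo-8 calcium dye were read kinetically (ex 480/em 530) during compound addition, then stimulated with an EC20 of TRH (10 nM final). Enhancement of the Gq-mediated intracellular calcium response was scored.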
D1 antagonist – antagonists of human D1 dopamine receptor. P21728. HEK293 TREx D1 cells, calcium flux, dopamine EC80; stronger effect = lower value. activity change, negative = inhibition, % at 10 µM. hit rate 3.2% among 360,000. AID 504652; in the data active = activity change below about -30%
Target sequence (P21728 whole entry, looked up): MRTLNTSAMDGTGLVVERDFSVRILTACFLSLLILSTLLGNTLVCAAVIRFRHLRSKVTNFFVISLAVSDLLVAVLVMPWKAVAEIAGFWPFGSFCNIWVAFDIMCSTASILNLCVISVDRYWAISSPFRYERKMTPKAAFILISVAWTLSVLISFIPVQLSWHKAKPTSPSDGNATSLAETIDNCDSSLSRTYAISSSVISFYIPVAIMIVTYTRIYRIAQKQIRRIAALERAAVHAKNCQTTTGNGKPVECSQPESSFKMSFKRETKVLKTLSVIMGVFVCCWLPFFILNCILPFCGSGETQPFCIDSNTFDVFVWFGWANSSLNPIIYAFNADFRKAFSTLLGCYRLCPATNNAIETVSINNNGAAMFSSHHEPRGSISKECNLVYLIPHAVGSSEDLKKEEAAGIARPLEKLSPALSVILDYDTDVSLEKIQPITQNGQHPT
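Cells carrying a force-coupled, tetracycline-inducible human D1 receptor report calcium flux. Each well gets a 10 s baseline, compound with 180 s monitoring, then an EC80 dopamine stimulus with a second 180 s kinetic read.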
D1 agonist – agonists of human D1 dopamine receptor | hit rate 1% among 360,000 | P21728 | HEK293 T-REx D1 cells, calcium flux, agonist mode | activation, % at 2 µM | AID 504660
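Agonism was scored from calcium flux recorded over 180 s (1 read/s) after pintool compound addition, following a 10-cycle baseline. Cells were inducible force-coupled HEK293 TREx D1, plated overnight at 30 C and loaded with no-wash calcium dye.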
D1 potentiator – enhances dopamine response at the human D1 receptor; P21728; HEK293 TREx D1 cells, calcium flux, dopamine EC20 potentiation; potentiation, % at 10 µM; hit rate 0.036% among 360,000; AID 504651; in the data active = potentiation above about 30%
TRHR agonist – activates the human TRH receptor | P34981 | hit rate 0.18% among 360,000 | TRHR cells, calcium flux fluo-8, FDSS agonist mode | activation, % at 2 µM
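Fluo-8-loaded TRHR cells; 10 s baseline, compound added, kinetic Ca2+ fluorescence read 1/s, agonist mode.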
Large screens that a line does not name were inactive. Rule as the data show it, unless noted: active = activation above about 30%; inactive = the rest.

O=S(=O)(c1ccc2c(c1)OCCO2)N1CCN(c2ncnc3sccc23)CC1	D1 antagonist -32
COc1ccc(C(=O)NNC(=O)c2ccc3ccccc3c2O)cc1	none
S=C(Nc1ccc(Cc2ccncc2)cc1)Nc1cccc(Cl)c1	D1 antagonist -32
COC(=O)c1ccc(CN(Cc2ccc(C(=O)OC)o2)C(C)(C)C)o1	TRHR PAM 37.1
O=C(CCCc1ccccc1)Nc1ccnn1C1CCN(Cc2ccccc2)CC1	D1 agonist 34
CCCSCCCNC(=O)c1cc2n(n1)CCCN(Cc1ccc(C)cc1)C2=O	D1 agonist 55.7
COc1ccc(NC(=O)Cn2cc(S(=O)(=O)Cc3ccccc3)c3ccccc32)c(OC)c1	D1 antagonist -32
CCNC(=S)Nc1cccc(NC(=O)c2ccccc2O)c1	D1 antagonist -36
COc1ccc(/C=N/NS(=O)(=O)c2ccccc2)cc1OC(=O)c1ccc(C)cc1	none
c1ccc(CNc2nc(-c3cccnc3)nc3ccccc23)cc1	none
Cc1ccc(C)c(NC(=O)c2nc(S(=O)(=O)Cc3ccc(F)cc3)ncc2Cl)c1	D1 antagonist -37
COc1ccc(-c2cn3nc(N4CCCC(C(=O)NCc5ccccc5Cl)C4)sc3n2)cc1 (stereo unspecified)	none
CCOC(=O)N1CCc2c(sc3c2c(=O)n(-c2ccc(F)cc2)c(=O)n3CC(=O)c2ccc(Cl)cc2)C1	none
COc1ccc(Nc2ncnc3onc(-c4ccc(Cl)cc4)c23)cc1Cl	none
CCC(O)C1CCN(Cc2cn(Cc3ccccc3)nc2-c2cc3ccccc3o2)CC1 (stereo unspecified)	D1 agonist 64
COc1cc(/C=C/C(=O)OCC(=O)Nc2ccc([N+](=O)[O-])cc2)ccc1O	D1 agonist 30.8
CCCCSc1nc(O)cc(=O)n1CC	D1 agonist 38
COc1cccc(CNC(=O)c2cccc(NC3=NC4CS(=O)(=O)CC4S3)c2)c1 (stereo unspecified)	none
Cc1cc(C)nc(Nc2ncc(O)n2-c2ccc(Br)cc2)n1	D1 antagonist -48
CCc1cccc(CC)c1NC(=O)CO/N=C(\N)CC(=O)NC1CCCCC1	none
C/C(=N\NC(=O)c1ccc(F)cc1)c1ccc(NC(=O)Cc2ccccc2)cc1	none
COCCNC(=O)c1cn(CCOC)c(=O)c2c1c1ccccc1n2C	none
CCn1c(C)nc2cc(C(=O)n3cc(C(=O)c4cc(F)ccc4O)cn3)ccc21	TRHR PAM 30
Cc1nn2c(-c3ccccc3)ccnc2c1Br	none
CCOC(=O)Cc1csc(NC(=O)c2ccc(NC(C)=O)cc2)n1	none
O=C(Nc1ccnn1C1CCN(Cc2ccccn2)CC1)c1cccc(F)c1	D1 antagonist -38
Cc1ccc2c(CC(=O)Nc3c(C)n(C)n(-c4ccccc4)c3=O)coc2c1	D1 antagonist -80
CN(C)c1ccc(CNC(=O)C2CCN(C(=O)c3ccc(-n4ccc5ccccc54)s3)CC2)cc1	none
O=C(CN1CCN(S(=O)(=O)N2CCCCC2)CC1)Nc1ccc(Cl)c(Cl)c1	D1 antagonist -79, D1 agonist 43
Cc1ccc(Cl)c(OCCN2CCCC(C)C2)c1 (stereo unspecified)	D1 antagonist -71.1
CCCCc1c(C(=O)O)cc(OC)cc1C(=O)O	none
Cc1sc2nc(CSC(C)C(=O)NC3(C#N)CCCCC3)[nH]c(=O)c2c1C (stereo unspecified)	none
Cc1cc(C)nc(-n2nc(C)cc2NC(=O)CNCc2ccccc2)n1	none
CN(C)S(=O)(=O)N1CCC(n2nccc2NC(=O)CCc2ccccc2)CC1	D1 antagonist -44
